High-throughput results (PubChem BioAssay)
Rows were chosen to be rich in hits. Some 4.8% of all compounds tested hit in one or more screens of this group.
hcDAF-12 act = activators of H. contortus DAF-12 nuclear receptor; HEK293 hcDAF-12 lit1-tk-luc reporter, luminescence; 0% DMSO, 100% Δ7-dafachronic acid; activation, % at 6.8 µM; actives 1.4% (n = 370,000); AID 652067;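 active = activation above the mean of all tested compounds plus 3 SD, cut at about 5.5% in these data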
hgDAF-12 ag = activates the H. glycines DAF-12 receptor ligand-binding domain; AID 687014; activation, % at 6.8 µM; actives 1.8% (n = 370,000); HEK293 GAL4-hgDAF12 UAS-luciferase reporter, agonist luminescence; normalized to butyrate control;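 active = activation above a cutoff set at the mean of all screened compounds plus 3 SD, cut at about 10% in these data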
Rev-erbA mod = modulates human Rev-erb alpha binding to DNA; Rev-erbα–FITC-DNA binding, fluorescence polarization, 90 min; P20393; activity, % at 10 µM; AID 1259318; actives 0.79% (n = 370,000);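 active = activity above about 14%, limit read from the data; passing the limit was not always enough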
DAX1 inh-1 = DAX1 (NR0B1) inhibition, primary screen | inhibition, % at 6.8 µM | AID 652010 | HEK293T StAR-luciferase reporter, SF-1/DAX-1 repression relief | actives 1.1% (n = 370,000);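 active = inhibition above the mean over all tested compounds plus 3 SD, cut at about 3.6% in these data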;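 note: higher inhibition means more luminescence from relief of DAX-1 repression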
ssDAF-12 act = activates DAF-12 receptor from parasite S. stercoralis | HEK293 ssDAF-12/GRIP1 lit1-tk-luc reporter, luminescence; % of 3 µM dafachronic acid response | activation, % at 6.8 µM | actives 1% (n = 370,000);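 active = activation above the mean over all tested compounds plus 3 SD, cut at about 0.9% in these data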
DAX1 inh-2 = NR0B1 (DAX1) inhibition. inhibition, % at 6.75 µM. actives 0.99% (n = 340,000). HEK293 Gal4-DAX1 luciferase reporter, luminescence. P51843. AID 504766;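 active = inhibition above the mean over all tested compounds plus 3 SD, cut at about 4.2% in these data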;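 note: inhibition shows as a rise in luminescence from relieved DAX1 repression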
Target sequence (P51843 207-470 limits assumed): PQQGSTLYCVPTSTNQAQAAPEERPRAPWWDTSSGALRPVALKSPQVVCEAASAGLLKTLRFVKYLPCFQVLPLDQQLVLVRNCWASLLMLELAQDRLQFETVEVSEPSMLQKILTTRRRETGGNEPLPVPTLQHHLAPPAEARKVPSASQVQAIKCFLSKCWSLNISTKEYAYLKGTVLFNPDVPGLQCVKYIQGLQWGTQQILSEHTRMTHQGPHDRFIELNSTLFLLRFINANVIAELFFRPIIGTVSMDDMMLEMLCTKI
DAX1 conf = NR0B1 (human) inhibition, confirmation; shares compounds with DAX1 inh-1; HEK293T StAR-promoter luciferase reporter, SF-1/DAX-1 repression; inhibition, % at 6.8 µM; actives 87% (n = 2,400);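 active = inhibition above the average of every tested compound plus 3 SD, cut at about 3.8% in these data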;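 note: active compounds raise luminescence by relieving repression of the StAR reporter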
SF1 AF2mut Luc = nonselective inhibitor or artifact in SF-1 mutant DAX1 counter-screen. shares compounds with DAX1 inh-1. HEK293 StAR-luciferase, SF-1 AF2 mutant, luminescence. inhibition, % at 6.8 µM. actives 78% (n = 2,400). AID 652136;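 active = inhibition above the mean of all tested compounds plus 3 SD, cut at about 3% in these data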
Each line names hits and unclear results; the compound was inactive in the other large screens (follow-up assays come after a bar, where shown).

COC(=O)c1sccc1NC(=O)Nc1ccc(C)cc1	hcDAF-12 act 5.9, hgDAF-12 ag 13, DAX1 inh-1 8.5, ssDAF-12 act 1.4 | DAX1 conf 4.6 | SF1 AF2mut Luc inactive
Clc1ccc(-c2nnc(SCc3ccon3)o2)c(Cl)c1	hcDAF-12 act 6.2, hgDAF-12 ag 16, DAX1 inh-1 7.2 | DAX1 conf 11 | SF1 AF2mut Luc 5.4
Fc1cc(Cl)c(OCc2noc(-c3ccsc3)n2)c(Cl)c1	none
CC(C)OC(=O)c1ccc2ccc(-c3ccccc3)nc2c1	DAX1 inh-1 8.4 (no result: DAX1 inh-2) | DAX1 conf 15 | SF1 AF2mut Luc 7.3
Cc1cnc(NC(=O)c2ccc3c(c2)OCCO3)s1	none
CCc1ccc(NC(=O)C(=O)c2ccccc2NC(C)=O)cc1	DAX1 inh-1 9.1 | DAX1 conf 12 | SF1 AF2mut Luc 7.0
O=C(Nc1cccc([N+](=O)[O-])c1)OCc1ccc2c(c1)OCO2	none (no result: DAX1 inh-2)
CSc1ccc(CC(=O)N2CCC(n3nccc3NC(=O)C3CC3)CC2)cc1	hgDAF-12 ag 12, DAX1 inh-1 6.0 | DAX1 conf inactive | SF1 AF2mut Luc inactive
CC(=O)N1CCN(C(=O)c2cc3c(s2)CCCC3)CC1	DAX1 inh-1 4.6 | DAX1 conf inactive | SF1 AF2mut Luc inactive
COc1ccc(NC(=O)c2cc3c([nH]c4ccccc43)c(C)n2)cc1	none
CCOC(=O)c1c(C)[nH]c(C(=O)OCc2ccccc2)c1C	hgDAF-12 ag 12, DAX1 inh-1 15, ssDAF-12 act 1.9 | DAX1 conf 12 | SF1 AF2mut Luc 5.5
COc1ccc(S(=O)(=O)N2CCCCCC2)cc1NC(=O)c1ccccc1	none
COc1ccc(NC(=O)C(=O)NCC2CCCN2S(=O)(=O)c2ccc(C)cc2)cc1 (stereo not given)	DAX1 inh-1 6.4 | DAX1 conf 13 | SF1 AF2mut Luc inactive
COc1ccc2c3n([n+]([O-])c2c1)CCN=C3c1cc(Cl)c(N)c(Cl)c1	none
CC(C)C(=O)NNC(=O)c1csc(CS(=O)(=O)c2ccc(Cl)cc2)n1	none
CC(C)N1Cc2nnn(Cc3ccccc3)c2-c2cc(N3CCCC3)ccc2S1(=O)=O	none (no result: DAX1 inh-2)
CCCCN(C)CCNC(=O)CN1C(=O)CSc2ccc(S(=O)(=O)N3CCCC3)cc21	DAX1 inh-1 7.2 | DAX1 conf inactive | SF1 AF2mut Luc inactive
Cc1ccc(-n2c(SCC(=O)Nc3ccccc3-c3ccccc3)nnc2-c2ccccc2)cc1	none (no result: DAX1 inh-2)
COc1ccccc1CN1CCC(CNS(=O)(=O)c2cc(-c3onc(C)c3C)ccc2OC)CC1	DAX1 inh-1 4.6 | DAX1 conf inactive | SF1 AF2mut Luc 3.1
C=C(c1ccc2nc(NC(=O)OC)[nH]c2c1)c1cccs1	DAX1 inh-1 7.7 | DAX1 conf 37 | SF1 AF2mut Luc inactive
COc1ccc2oc(=N)c(C(=O)Nc3ccc(F)cc3)cc2c1	none
CC(C)CN1C(=O)[C@@]2(CC(=O)N(C)C2c2ccccc2)c2cc(-n3cc(CO)nn3)ccc21 (stereo not given in full)	none (no result: DAX1 inh-2)
O=C(NC1=NCCS1)c1cccc(NC(=O)c2ccco2)c1	none
CN[C@H]1C[C@H]2c3[nH]c4c(-c5ccccc5)cccc4c3CCN2C[C@H]1[C@H](C)O	none (no result: DAX1 inh-2)
CC(=O)OCC(=O)[C@@]1(OC(C)=O)[C@@H](C)CC2C3C[C@H](F)C4=CC(=O)C=C[C@]4(C)[C@@]3(F)[C@@H](O)C[C@@]21C (stereo not given in full)	none (no result: hcDAF-12 act, hgDAF-12 ag, DAX1 inh-1, ssDAF-12 act, DAX1 inh-2)
COc1ccc(NC(=O)C2=Cc3ccccc3OC2)cc1	hcDAF-12 act 5.8, hgDAF-12 ag 18, DAX1 inh-1 8.0, ssDAF-12 act 1.2 | DAX1 conf 18 | SF1 AF2mut Luc 8.2
Nc1nnc(CCS(=O)(=O)c2cc(Cl)ccc2Cl)s1	none
